Where “and” joins values, the source holds several entries; their conditions need not be identical. Equal values may be shown once. The campaign covered roughly 5,500 compounds. About 2,000 (36%) were called active. Roughly 18% stayed inconclusive and do not appear here. Rule as the data show it: active = normalized growth mostly below about 0.91 (no sharp cut-off); inconclusive = no clear call, values can overlap the other calls; inactive = mostly above about 0.92. The list shows a part of the results.
Assay: chemical genetic growth profiling, strain panel (AID 1159580);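 also: tested at 20 µM; growth read once vehicle control cultures reached saturation at 30 °C; 1 = growth at the plate median or of vehicle wells; lower values mean less growth of the strain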
Conditions: S. cerevisiae deletion strains, growth OD

Measured: normalized growth

CCCCN(CC)c1c([N+](=O)[O-])cc(C(F)(F)F)cc1[N+](=O)[O-]
inactive: locus YAL013W, strain DEP1, stronger effect = lower value 1.01 | locus YAL021C, strain ccr4, stronger effect = lower value 0.998 | locus YAL026C, strain drs2, stronger effect = lower value 1.02 | locus YAL030W, strain snc1, stronger effect = lower value 1.02 | locus YBL061C, strain skt5, stronger effect = lower value 1 | locus YBR009C, strain hhf1, stronger effect = lower value 1 | locus YBR021W, strain FUR4, stronger effect = lower value 1.03 | locus YBR023C, strain chs3, stronger effect = lower value 1.01 | locus YBR171W, strain sec66, stronger effect = lower value 1.03 | locus YBR229C, strain ROT2, stronger effect = lower value 0.999 | locus YBR231C, strain swc5, stronger effect = lower value 1 | locus YBR279W, strain paf1, stronger effect = lower value 1.01 | locus YCL011C, strain gbp2, stronger effect = lower value 1 | locus YCL016C, strain dcc1, stronger effect = lower value 1.01 | locus YCL029C, strain bik1, stronger effect = lower value 1.02 | locus YCL061C, strain MRC1, stronger effect = lower value 1.01 | locus YCL069W, strain vba3, stronger effect = lower value 1.02 | locus YCR088W, strain abp1, stronger effect = lower value 1.01 | locus YDL005C, strain med2, stronger effect = lower value 1.02 | locus YDL035C, strain GPR1, stronger effect = lower value 1.02 | locus YDL040C, strain nat1, stronger effect = lower value 1.01 | locus YDL074C, strain BRE1, stronger effect = lower value 1.03 | locus YDL101C, strain DUN1, stronger effect = lower value 1.01 | locus YDL134C, strain PPH21, stronger effect = lower value 1.01 | locus YDL185W, strain tfp1, stronger effect = lower value 1.03 | locus YDL192W, strain arf1, stronger effect = lower value 1.02 | locus YDR001C, strain nth1, stronger effect = lower value 1.01 | locus YDR069C, strain doa4, stronger effect = lower value 1 | locus YDR101C, strain arx1, stronger effect = lower value 1.01 | locus YDR137W, strain rgp1, stronger effect = lower value 0.98 | locus YDR150W, strain NUM1, stronger effect = lower value 1.01 | locus YDR159W, strain sac3, stronger effect = lower value 1 | locus YDR162C, strain NBP2, stronger effect = lower value 1.02 | locus YDR195W, strain ref2 1.01 | locus YDR297W, strain sur2, stronger effect = lower value 1 | locus YDR318W, strain mcm21, stronger effect = lower value 1.01 | locus YDR334W, strain swr1, stronger effect = lower value 1.02 | locus YDR335W, strain msn5, stronger effect = lower value 1.02 | locus YDR388W, stronger effect = lower value 1.01 | locus YDR392W, strain spt3, stronger effect = lower value 1.01 | locus YDR502C, strain sam2, stronger effect = lower value 1.01 | locus YEL003W, strain gim4, stronger effect = lower value 1.02 | locus YEL037C, strain rad23, stronger effect = lower value 1.01 | locus YEL061C, strain CIN8 (second series), stronger effect = lower value 1.03 | locus YEL061C, strain CIN8, stronger effect = lower value 1.01 | locus YER015W, strain faa2, stronger effect = lower value 1.02 | locus YER016W, strain bim1, stronger effect = lower value 1.01 | locus YER110C, stronger effect = lower value 1.02 | locus YER111C, strain swi4, stronger effect = lower value 1.01 | locus YER155C, strain BEM2 (second series), stronger effect = lower value 1.03 | locus YER155C, strain BEM2, stronger effect = lower value 1.01 | locus YER167W, strain BCK2, stronger effect = lower value 1.01 | locus YFR010W, strain ubp6, stronger effect = lower value 1.02 | locus YGL078C, strain dbp3, stronger effect = lower value 1.01 | locus YGL086W, strain mad1, stronger effect = lower value 1.01 | locus YGL167C, strain pmr1, stronger effect = lower value 1.01 | locus YGL173C, strain kem1, stronger effect = lower value 1.01 | locus YGL227W, strain vid30, stronger effect = lower value 1.01 | locus YGL240W, strain doc1, stronger effect = lower value 1.02 | locus YGL248W, strain PDE1, stronger effect = lower value 1 | locus YGL253W, strain hxk2, stronger effect = lower value 1.02 | locus YGR078C, strain PAC10, stronger effect = lower value 1.01 | locus YGR135W, strain pre9, stronger effect = lower value 1.01 | locus YGR229C, strain SMI1, stronger effect = lower value 1.02 | locus YGR252W, strain gcn5, stronger effect = lower value 1.05 | locus YHR013C, strain ard1, stronger effect = lower value 1.06 | locus YHR027C, strain rpn1, stronger effect = lower value 1.03 | locus YHR030C, strain SLT2, stronger effect = lower value 1.01 and 1.08 | locus YHR079C, strain IRE1 (second series), stronger effect = lower value 1.01 | locus YHR079C, strain IRE1, stronger effect = lower value 1.03 | locus YHR094C, strain hxt1, stronger effect = lower value 1.01 | locus YHR129C, strain ARP1, stronger effect = lower value 1.01 | locus YHR142W, strain chs7, stronger effect = lower value 1.02 | locus YHR200W, strain rpn10, stronger effect = lower value 1.01 | locus YIL066C, strain RNR3, stronger effect = lower value 1.01 | locus YIL073C, strain SPO22, stronger effect = lower value 1.02 | locus YIL125W, strain kgd1, stronger effect = lower value 1.01 | locus YIR030C, strain dcg1, stronger effect = lower value 1.01 | locus YJL092W, strain hpr5, stronger effect = lower value 1.01 | locus YJL095W, strain BCK1 (second series), stronger effect = lower value 1.01 | locus YJL095W, strain BCK1, stronger effect = lower value 0.996 and 1.05 | locus YJL115W, strain asf1, stronger effect = lower value 1.01 | locus YJL129C, strain trk1, stronger effect = lower value 1.01 | locus YJL134W, strain LCB3, stronger effect = lower value 1.01 | locus YJL154C, strain vps35, stronger effect = lower value 1.02 | locus YJL164C, strain tpk1, stronger effect = lower value 1.01 | locus YJL166W, strain qcr8, stronger effect = lower value 1 | locus YJL168C, strain set2, stronger effect = lower value 1.01 | locus YJL187C, strain SWE1 (second series), stronger effect = lower value 1.01 | locus YJL187C, strain SWE1, stronger effect = lower value 1.01 | locus YJR043C, strain POL32, stronger effect = lower value 1.02 | locus YJR066W, strain TOR1, stronger effect = lower value 0.992

Source: PubChem BioAssay AID1159580 (chemical genetic matrix, 2015)
